Bioassay records: PubChem, National Center for Advancing Translational Sciences (NCATS)
Sampled rows, rich in hits. Any-hit rate of the full collection: about 2.5%.
p53ts 32C tox: qHTS Screen for Compounds that Selectively Target Cancer Cells with p53 Mutations: Cytotoxicity of p53ts Cells at the Permissive Temperature; H1299-p53A138V at 32C, ATP luminescence viability, 24 h; Potency, µM (highest dose often 46.1 µM), for inactives: at the highest dose activity change, negative = cytotoxicity, hits mostly cytotoxic; actives 0.93% (n = 130,000); AID 924, 2007;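 also: 0% = DMSO and -100% = full killing by reference compound; nearly all actives have a fitted effect of over 55% in size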
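Cells: H1299 p53ts (A138V), 600/well, pre-incubated 16–30 h at 37C. Cpd up to 46 uM, 24 h, 32C. Readout: ATPlite luminescence, 20 min RT. Normalization: DMSO vs tamoxifen 100 uM. AC50 by Hill equation.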
FLuc inh: qHTS Assay for Inhibitors of Firefly Luciferase. actives 2.2% (n = 72,000). Potency, µM (doses to about 57.1 µM), without a hit: top-dose activity change, negative = inhibition, actives largely listed as inhibitors. purified firefly luciferase, luminescence, 8 min. Luciferin 4-monooxygenase (Photinus pyralis), P08659; also: nearly all actives have a fitted effect of over 40% in size
Target sequence (P08659 whole entry, looked up): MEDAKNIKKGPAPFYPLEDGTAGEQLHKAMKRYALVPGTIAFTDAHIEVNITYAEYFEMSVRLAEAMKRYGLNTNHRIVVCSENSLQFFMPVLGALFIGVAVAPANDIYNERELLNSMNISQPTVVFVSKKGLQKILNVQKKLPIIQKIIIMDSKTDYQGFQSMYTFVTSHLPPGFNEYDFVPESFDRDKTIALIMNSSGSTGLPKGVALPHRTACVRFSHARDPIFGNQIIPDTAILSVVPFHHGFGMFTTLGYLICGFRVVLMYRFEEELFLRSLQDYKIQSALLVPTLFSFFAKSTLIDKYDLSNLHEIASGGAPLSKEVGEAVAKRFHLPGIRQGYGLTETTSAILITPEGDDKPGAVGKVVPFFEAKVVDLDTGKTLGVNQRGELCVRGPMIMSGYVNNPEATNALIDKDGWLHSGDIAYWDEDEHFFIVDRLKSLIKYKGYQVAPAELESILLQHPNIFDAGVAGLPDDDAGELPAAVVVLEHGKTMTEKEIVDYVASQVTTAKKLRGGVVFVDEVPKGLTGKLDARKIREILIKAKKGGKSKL
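Titration-based qHTS; buffer 50 mM imidazole pH 7.2, 50 mM KCl, 7 mM MgCl2, 10 uM ATP, 0.01% Tween 20, 0.05% BSA; luciferase/luciferin detector mix added after compound; 8 min, ambient; luminescence.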
p53ts 39C tox: qHTS Screen for Compounds that Selectively Target Cancer Cells with p53 Mutations: Cytotoxicity of p53ts Cells at the Nonpermissive Temperature | H1299-p53A138V viability at 39C, ATP luminescence, 24 h | Potency, µM (titrated, usually from 46.1 µM), inactives show at the top dose activity change, negative = cell killing, actives largely listed as cytotoxic | actives 1.5% (n = 130,000) | AID 902, 2007; also: nearly all actives have a fitted effect of over 55% in size
* hit, by the source's call; ? = inconclusive; / = no result shown; ! = not confirmed by another sample; [ ] = another dose, or the depositor's remark. Calls follow the shape of the dose curve; as a rule, active = well fitted curve in the direction sought with a large enough effect; inconclusive = small, poorly fitted or top-dose-only effect, or another doubt; inactive = no such curve, though single readings can be large; an effect the other way counts as inactive or inconclusive. Unless noted, % is scaled to controls: 0 for no effect and ±100 for the full control effect; potency is read from the fitted curve at half-maximal effect.

SMILES	p53ts 32C tox	FLuc inh	p53ts 39C tox
O=S(=O)(c1ccc2c(c1)OCCO2)N1CCN(c2nc3ccccc3s2)CC1	-8%	0%	-11%
CC(C)c1ccc2oc(-c3ccc(NC(=O)c4cc5ccccc5o4)cc3)nc2c1	-28%	/	-27%
O=C1[C@H]2[C@H]3[C@H](O)[C@H](O)C/C(=N/OC[C@@H](O)COCc4ccco4)[C@H]3CC[C@@H]2C(=O)N1Cc1ccc2c(c1)OCO2	7%[9.22 µM]	-4%[11.4 µM]	4%[9.22 µM]
COc1ccc2nc(NC(=O)c3cccc(OCc4c(C)noc4C)c3)sc2c1	?	13µM*	-29%
COCCn1c(=O)c(-c2cn(C)c3ccccc23)nc2cnc(Oc3cccc(Cl)c3)nc21	5%	0%[11.4 µM]	-4%
O=c1oc2c(CN3CCCCC3)c(O)ccc2cc1-c1nc2ccccc2[nH]1	-6%	-22%	-16%
CCOc1ccc(-c2cc(CCCC(=O)NCCc3cc(OC)c(OC)c(OC)c3)no2)cc1	-5%	/	-17%
C[C@H](O)[C@H](O)[C@@H](O)c1cnc2nc(N)[nH]c(=O)c2n1	/	0%[11.4 µM]	/
CCCNC(=O)C1CCC(Cn2c(=O)c3sccc3n(CC(=O)N3CCC(C)CC3)c2=O)CC1 (stereo not drawn)	3%	/	6%
COC(=O)NC(/C(C(=O)OC)=C(\C)NCc1ccccc1)c1ccc2ccccc2c1 (stereo not drawn)	-8%[9.22 µM]	/	3%[9.22 µM]
O=C(Oc1ccc(-c2cn3c(n2)SCC3)cc1)c1ccccc1	-14%	13µM*	-23%
CC1CCCN(C(=O)CSc2c3c(nc4cc(Cl)ccc24)CCCC3)C1 (stereo not drawn)	25µM*	/	?
CC(=O)C(C(C)=O)c1c(Cl)c(O)c(O)c2c(C(=O)c3ccccc3)coc12	13µM*	?	?
CCc1ccc(C(=O)c2cn(CC(=O)Nc3ccc4c(c3)OCO4)c3ccc(CC)cc3c2=O)cc1	?	/	13µM*
O=C(Cn1cnc2onc(-c3ccc(F)cc3)c2c1=O)Nc1ccc(F)c(Cl)c1	-1%	/	13µM*
COC(=O)[C@H]1[C@@H]2C[C@H]3c4[nH]c5ccccc5c4CCN3C[C@@H]2CC[C@@H]1O	-15%	2%	-14%
Cc1ccc(C(=O)Nc2nnc(SCC(=O)N3CCCc4ccccc43)s2)cc1	/	/	0.56µM*
CN(N=O)C(=O)N[C@H]1C(O)OC(CO)[C@@H](O)[C@H]1O (stereo partly drawn)	-1%	2%	-12%
CCc1c(C)c2ccc(O)c(CN3CCN(c4ccc(F)cc4)CC3)c2oc1=O	8%	/	-15%
COc1ccccc1CNc1ncnc2ccc(-c3cccc(NS(C)(=O)=O)c3)cc12	-3%	1%[2.29 µM]	-17%
COc1ccc(C(c2sc3ncnn3c2O)N2CCN(c3ccccc3F)CC2)cc1OC (stereo not drawn)	-1%	10µM*	-1%
Cn1c(NCc2c[nH]c3ccccc23)nc2ccccc21	?	25µM*	-29%
O=C1C(=O)c2ccccc2C(O)=C1C(CCc1ccccc1)C1=C(O)c2ccccc2C(=O)C1=O	8%[9.22 µM]	-5%[11.4 µM]	8%[9.22 µM]
C=CCOC(=O)C(C(C)=O)C(NC(=O)OC)c1cccc(F)c1 (stereo not drawn)	-2%[9.22 µM]	/	14%[9.22 µM]
Cc1[nH]n2c(=O)c3c(nc2c1-c1ccc(Cl)cc1)CCC3	-6%	1%	-7%
SMILES	p53ts 32C tox	FLuc inh	p53ts 39C tox
COc1cc(OC)c(NC(=O)CCCn2nc(C)c3sc4ccccc4c3c2=O)cc1Cl	-26%	/	13µM*
CCSc1nnc(NC(=O)c2cccc(OCc3c(C)noc3C)c2)s1	4%	-8%	-6%
CCN1C(C(=O)c2ccccc2)=C(OC(=O)c2ccccc2OC)c2ccccc2S1(=O)=O	?	/	10µM*
O=C1C(c2ccncc2)=C(O)c2ccccc21	3.2µM*	13µM*	6.3µM*
COC(=O)c1ccc(C(NC(=O)OCc2ccccc2)/C(F)=C/[C@@H](C)C(=O)NCc2ccc(-c3ccccc3)cc2)cc1 (stereo partly drawn)	-2%	/	-3%
Cc1cccc2nc(-c3cccc(NS(=O)(=O)c4ccccc4)c3)cn12	4%	/	-10%
CCCCNc1nc(C)nc2c1nc(-c1ccccc1)n2CC1CCN(C)CC1	-12%	/	-11%
Brc1ccc(-c2nc(-c3cccnc3)no2)o1	-19%	-20%	-15%
COc1ccc(N(C)C(=O)NCc2noc3ccc(C)cc23)c(OC)c1	8%	/	6%
CCc1ccc(-c2nc(CN3CCC(C(=O)NCCN(CC)c4ccccc4)CC3)c(C)o2)cc1	-1%	-2%	-4%
CCOC(=O)c1scc(-c2ccc(C)cc2)c1S(=O)(=O)Nc1cccc(CC)c1	8%	/	5%
Cc1cccc(C(=O)OCc2cc(=O)n3ccsc3n2)c1	-17%	/	?
CCCN(CCC)S(=O)(=O)c1ccc(C(=O)Nc2nnc(CSC)o2)cc1	-26%	1%	?
CO[C@]12C(COC(N)=O)C3=C(C(=O)C(C)=C(N)C3=O)N1CC1NC12 (stereo partly drawn)	-14%	/	?
COC(=O)c1nn(-c2ccc(-c3ccccc3)cc2)cc1O	7.9µM*	3.2µM*	?
Cc1ccc(Cn2c(C(=O)Nc3cccc(Cl)c3)cc3sccc32)cc1	-9%	/	-11%
C#CCSc1nc(-c2ccccc2)cc(-c2ccccc2)c1C#N	-3%	/	-12%
O=C(O)c1cc(S(=O)(=O)Nc2ccc(O)cc2)ccc1Cl	6%	/	12%
Cc1ccc(Cc2c(C)nn(-c3nc(C)c(C(=O)N4CCCCC4C)s3)c2C)cc1 (stereo not drawn)	-3%	/	7%
CCOc1ccc(C(=O)c2cn(CC(=O)Nc3ccc(C)c(Cl)c3)c3ccc(OCC)cc3c2=O)cc1	0%	/	16%
CCC(=O)N1CCc2cc(Br)cc(S(=O)(=O)N3CCCC(C(=O)N(C)c4ccc(Br)cc4)C3)c21 (stereo not drawn)	7%	/	-3%
CN(C)c1cccc(C(=O)Nc2cccc(F)c2)c1	?	16µM*	-13%
CCCCN(CC)S(=O)(=O)c1ccc(C(=O)Nc2nnc(CSC)o2)cc1	-26%	3%	25µM*
OC(COc1ccc(Cl)c2ccccc12)CN1CCN(c2ccccn2)CC1 (stereo not drawn)	?	-36%	16µM*
Fc1ccc(Nc2ccnc(-c3ccc4c(c3)OCO4)n2)cc1	-6%	-5%[2.29 µM]	-27%
SMILES	p53ts 32C tox	FLuc inh	p53ts 39C tox
CCN(CC)CCCn1c(-c2ccccc2)nc2c(NCCOC)nc(C)nc21	-8%	/	-3%
CCC(=O)Nc1cccc(-c2nnc(SCC(=O)NCc3ccco3)n2C)c1	/	1%[25.5 µM]	/
Cc1ccc(C)c(N2CCN(C(=O)c3cnn(-c4ccccc4Cl)c3C3CCN(C(=O)OC(C)(C)C)CC3)CC2)c1	1%	/	-9%
CCCc1ccc(-c2ccc(C(=O)O)cc2)nc1	?	16µM*	-28%
COc1cccc(Nc2nc(-c3sc(N)nc3C)cs2)c1	11%	-21%	-6%
C[C@@H]1CC[C@H]2C(=O)NC[C@@H](O)CN2[C@@H]1c1ccc(Br)cc1	0%[9.22 µM]	1%[11.4 µM]	2%[9.22 µM]
COc1ccc(-c2noc(-c3cccc(Cl)c3)n2)cc1OC	2%	1%	2%
CCCCCNC(=O)c1c[nH]c2ccc(S(=O)(=O)N3CCC(C)CC3)cc2c1=O	-8%	/	-27%
